Over roughly 8,300 sequences, “log2 fold change of degron read counts, EGFP-low vs EGFP+ sorted cells (limma voom), compound-induced degradation” has its median near -1.1; the highest 2% begin near 3.2. For the sample, the highest values were picked, then their nearest neighbours and some sequences at random.
Biological target: T1, CRBN, Q96SW2
T1 chain: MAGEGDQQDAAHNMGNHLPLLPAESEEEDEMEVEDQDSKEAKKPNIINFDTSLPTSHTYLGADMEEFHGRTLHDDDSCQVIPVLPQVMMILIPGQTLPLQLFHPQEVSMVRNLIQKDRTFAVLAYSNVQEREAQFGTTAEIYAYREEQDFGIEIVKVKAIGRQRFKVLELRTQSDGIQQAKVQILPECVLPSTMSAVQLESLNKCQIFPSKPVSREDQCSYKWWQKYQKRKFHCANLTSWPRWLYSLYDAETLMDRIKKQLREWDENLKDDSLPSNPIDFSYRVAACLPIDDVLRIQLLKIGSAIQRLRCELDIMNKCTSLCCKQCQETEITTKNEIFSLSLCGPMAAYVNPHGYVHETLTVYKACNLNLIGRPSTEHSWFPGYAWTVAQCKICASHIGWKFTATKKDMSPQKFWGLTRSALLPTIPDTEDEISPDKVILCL
Assay: log2 fold change of degron read counts, EGFP-low vs EGFP+ sorted cells (limma voom), compound-induced degradation; higher = more compound-induced degradation of the degron-EGFP fusion; degrons are variants of IKZF1/3 zinc finger 2; compound dose not given here
Conditions: Jurkat, 18 h

[1] = compound: compound 19 (5-tert-butyl-thalidomide)
[2] = compound: compound 22 (5-morpholino-thalidomide)
[3] = compound: compound 33 (diphenyl IMiD analogue)
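Also: pooled lentiviral library of zinc finger degron-EGFP fusions in mCherry-positive Jurkat cells, FACS-sorted after compound exposure, with degron abundance counted by next-generation sequencing.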

Sequence: FSCPICGHVFTQKGNLLRHIKL [46F_47S_49P_50I_52G_53H_54V_55F_67L_, Q9UKT9]
- log2 fold change of degron read counts [1]: -2.55
- log2 fold change of degron read counts [2]: -2.29
- log2 fold change of degron read counts [3]: -1.52
- log2 fold change of degron read counts (compound: thalidomide): -1.64

Sequence: FLCDVCGAKFTQKGNLLRHIKL [46F_47L_49D_50V_52G_53A_54K_55F_67L_, Q9UKT9]
- log2 fold change of degron read counts [1]: -1.99
- log2 fold change of degron read counts [2]: -3.99
- log2 fold change of degron read counts [3]: -1.78
- log2 fold change of degron read counts (compound: thalidomide): -0.928

Sequence: FLCEICGHCFTQKGNLLRHIKL [46F_47L_49E_50I_52G_53H_54C_55F_67L_, Q9UKT9]
- log2 fold change of degron read counts [1]: -3.3
- log2 fold change of degron read counts [2]: -3.75
- log2 fold change of degron read counts [3]: -3.16
- log2 fold change of degron read counts (compound: thalidomide): -2.4

Sequence: FMCEICGHTFTQKGNLLRHIKL [46F_47M_49E_50I_52G_53H_54T_55F_67L_, Q9UKT9]
- log2 fold change of degron read counts [1]: -3.32
- log2 fold change of degron read counts [2]: -4.22
- log2 fold change of degron read counts [3]: -2.78
- log2 fold change of degron read counts (compound: thalidomide): -3.14

Sequence: LWCPICGFNCTQKGNLLRHIKL [46L_47W_49P_50I_52G_53F_54N_55C_67L_, Q9UKT9]
- log2 fold change of degron read counts [1]: 2.43
- log2 fold change of degron read counts [2]: 3.5
- log2 fold change of degron read counts [3]: 2.36
- log2 fold change of degron read counts (compound: thalidomide): 1.53

Sequence: LICPICGFRCTQKGNLLRHIKL [46L_47I_49P_50I_52G_53F_54R_55C_67L_, Q9UKT9]
- log2 fold change of degron read counts [1]: 0.753
- log2 fold change of degron read counts [2]: 2.24
- log2 fold change of degron read counts [3]: 1.19
- log2 fold change of degron read counts (compound: thalidomide): 2.84

Sequence: LACPICGFNCTQKGNLLRHIKL [46L_47A_49P_50I_52G_53F_54N_55C_67L_, Q9UKT9]
- log2 fold change of degron read counts [1]: 2.23
- log2 fold change of degron read counts [2]: 1.61
- log2 fold change of degron read counts [3]: 1.93
- log2 fold change of degron read counts (compound: thalidomide): 1.49

Sequence: LGCPICGFRCTQKGNLLRHIKL [46L_47G_49P_50I_52G_53F_54R_55C_67L_, Q9UKT9]
- log2 fold change of degron read counts [1]: 3.17
- log2 fold change of degron read counts [2]: 2.04
- log2 fold change of degron read counts [3]: 0.549
- log2 fold change of degron read counts (compound: thalidomide): 1.14

Sequence: LWCPICGFRCTQKGNLLRHIKL [46L_47W_49P_50I_52G_53F_54R_55C_67L_, Q9UKT9]
- log2 fold change of degron read counts [1]: 3.02
- log2 fold change of degron read counts [2]: 3.7
- log2 fold change of degron read counts [3]: 2.31
- log2 fold change of degron read counts (compound: thalidomide): 2.05

Sequence: LDCPICGFNCTQKGNLLRHIKL [46L_47D_49P_50I_52G_53F_54N_55C_67L_, Q9UKT9]
- log2 fold change of degron read counts [1]: -0.713
- log2 fold change of degron read counts [2]: -1.04
- log2 fold change of degron read counts [3]: -0.142
- log2 fold change of degron read counts (compound: thalidomide): 0.706

Sequence: FRCPICGAIFTQKGNLLRHIKL [46F_47R_49P_50I_52G_53A_54I_55F_67L_, Q9UKT9]
- log2 fold change of degron read counts [1]: -1.29
- log2 fold change of degron read counts [2]: -0.543
- log2 fold change of degron read counts [3]: 0.89
- log2 fold change of degron read counts (compound: thalidomide): 1.18

Sequence: FTCEQCGAQFTQKGNLLRHIKL [46F_47T_49E_50Q_52G_53A_54Q_55F_67L_, Q9UKT9]
- log2 fold change of degron read counts [1]: -2.06
- log2 fold change of degron read counts [2]: -1.12
- log2 fold change of degron read counts [3]: 0.532
- log2 fold change of degron read counts (compound: thalidomide): -0.012

Sequence: FFCPICGHVFTQKGNLLRHIKL [46F_47F_49P_50I_52G_53H_54V_55F_67L_, Q9UKT9]
- log2 fold change of degron read counts [1]: -0.996
- log2 fold change of degron read counts [2]: -1.35
- log2 fold change of degron read counts [3]: -1.19
- log2 fold change of degron read counts (compound: thalidomide): -1.12

Sequence: FACPICGHTFTQKGNLLRHIKL [46F_47A_49P_50I_52G_53H_54T_55F_67L_, Q9UKT9]
- log2 fold change of degron read counts [1]: -2.03
- log2 fold change of degron read counts [2]: -2.66
- log2 fold change of degron read counts [3]: -2.44
- log2 fold change of degron read counts (compound: thalidomide): -2.56

Sequence: FKCNVCGAVFTQKGNLLRHIKL [46F_47K_49N_50V_52G_53A_54V_55F_67L_, Q9UKT9]
- log2 fold change of degron read counts [1]: -2.44
- log2 fold change of degron read counts [2]: -2.91
- log2 fold change of degron read counts [3]: -3.25
- log2 fold change of degron read counts (compound: thalidomide): -2

Sequence: FTCEICGAHFTQKGNLLRHIKL [46F_47T_49E_50I_52G_53A_54H_55F_67L_, Q9UKT9]
- log2 fold change of degron read counts [1]: 0.467
- log2 fold change of degron read counts [2]: 0.746
- log2 fold change of degron read counts [3]: 1.69
- log2 fold change of degron read counts (compound: thalidomide): 2.11

Sequence: FQCEICGAHFTQKGNLLRHIKL [46F_47Q_49E_50I_52G_53A_54H_55F_67L_, Q9UKT9]
- log2 fold change of degron read counts [1]: -0.0399
- log2 fold change of degron read counts [2]: 0.799
- log2 fold change of degron read counts [3]: 0.886
- log2 fold change of degron read counts (compound: thalidomide): 3.17

Sequence: FCCEICGAHFTQKGNLLRHIKL [46F_47C_49E_50I_52G_53A_54H_55F_67L_, Q9UKT9]
- log2 fold change of degron read counts [1]: 2.06
- log2 fold change of degron read counts [2]: 0.682
- log2 fold change of degron read counts [3]: 1.31
- log2 fold change of degron read counts (compound: thalidomide): 1.03

Sequence: FYCEICGAHFTQKGNLLRHIKL [46F_47Y_49E_50I_52G_53A_54H_55F_67L_, Q9UKT9]
- log2 fold change of degron read counts [1]: 3.61
- log2 fold change of degron read counts [2]: 3.49
- log2 fold change of degron read counts [3]: 2.57
- log2 fold change of degron read counts (compound: thalidomide): 1.24

Sequence: FECEICGAHFTQKGNLLRHIKL [46F_47E_49E_50I_52G_53A_54H_55F_67L_, Q9UKT9]
- log2 fold change of degron read counts [1]: -0.919
- log2 fold change of degron read counts [2]: -2.34
- log2 fold change of degron read counts [3]: 1.1
- log2 fold change of degron read counts (compound: thalidomide): 1.26

Sequence: FFCEICGAHFTQKGNLLRHIKL [46F_47F_49E_50I_52G_53A_54H_55F_67L_, Q9UKT9]
- log2 fold change of degron read counts [1]: 3.34
- log2 fold change of degron read counts [2]: 3.33
- log2 fold change of degron read counts [3]: 2.07
- log2 fold change of degron read counts (compound: thalidomide): 1

Sequence: FWCEICGAHFTQKGNLLRHIKL [46F_47W_49E_50I_52G_53A_54H_55F_67L_, Q9UKT9]
- log2 fold change of degron read counts [1]: 3.45
- log2 fold change of degron read counts [2]: 3.78
- log2 fold change of degron read counts [3]: 2.18
- log2 fold change of degron read counts (compound: thalidomide): 1.05

Sequence: FACEICGAHFTQKGNLLRHIKL [46F_47A_49E_50I_52G_53A_54H_55F_67L_, Q9UKT9]
- log2 fold change of degron read counts [1]: 3.32
- log2 fold change of degron read counts [2]: 1.02
- log2 fold change of degron read counts [3]: 0.285
- log2 fold change of degron read counts (compound: thalidomide): -0.547

Sequence: FMCEICGAHFTQKGNLLRHIKL [46F_47M_49E_50I_52G_53A_54H_55F_67L_, Q9UKT9]
- log2 fold change of degron read counts [1]: -0.196
- log2 fold change of degron read counts [2]: -0.917
- log2 fold change of degron read counts [3]: 1.94
- log2 fold change of degron read counts (compound: thalidomide): 0.547

Sequence: FLCEICGAHFTQKGNLLRHIKL [46F_47L_49E_50I_52G_53A_54H_55F_67L_, Q9UKT9]
- log2 fold change of degron read counts [1]: 0.729
- log2 fold change of degron read counts [2]: -1.66
- log2 fold change of degron read counts [3]: 0.445
- log2 fold change of degron read counts (compound: thalidomide): 0.792

Sequence: FNCEICGAHFTQKGNLLRHIKL [46F_47N_49E_50I_52G_53A_54H_55F_67L_, Q9UKT9]
- log2 fold change of degron read counts [1]: 2.65
- log2 fold change of degron read counts [2]: 0.0954
- log2 fold change of degron read counts [3]: -0.0262
- log2 fold change of degron read counts (compound: thalidomide): -0.422

Sequence: FICEICGAHFTQKGNLLRHIKL [46F_47I_49E_50I_52G_53A_54H_55F_67L_, Q9UKT9]
- log2 fold change of degron read counts [1]: -0.091
- log2 fold change of degron read counts [2]: 1.87
- log2 fold change of degron read counts [3]: 1.79
- log2 fold change of degron read counts (compound: thalidomide): 2.1

Sequence: LMCEICGFLCTQKGNLLRHIKL [46L_47M_49E_50I_52G_53F_54L_55C_67L_, Q9UKT9]
- log2 fold change of degron read counts [1]: -1.21
- log2 fold change of degron read counts [2]: -1.08
- log2 fold change of degron read counts [3]: 0.82
- log2 fold change of degron read counts (compound: thalidomide): 0.189
